# Experimental data reported in the supplement of paper PMC8728848.
# Only a selection was taken, and the strongest signals are over-represented in it overall.
# B1: RbmA (Vibrio cholerae), A0A2H4NFB8 (protein)
# chain: MSNFKGSIMNKRHYYLASCLALLFSTASYAEVDCELQPVIEANLSLNQNQLASNGGYISSQLGIRNESCETVKFKYWLSIKGPEGIYFPAKAVVGVDTAQQESDALTDGRMLNVTRGFWVPEYMADGKYTVSLQVVAENGEVFKANQEFVKGGDLNSLPELNGLTIDIKNQFGINSVESTGGFVPFTIDLNNGREGEAKVEFWMTAVGPDGLIIPVHSREKWMIIAGNTFSKVRGINFDKSYPAGEYTINAQVVDIVSGERVEQLMTVVKK
# Assays:
# Test in all cases: glycan array binding signal (z-score within array); higher = stronger binding
# Settings in all cases: glycan notation: IUPAC condensed, linker removed
# [1] = target: Fuc(a1-2)Gal
# Procedure, shortened: (§1)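 The binding signal is a Z-score computed within each array and averaged over linkers. Arrays of the same protein sequence at different concentrations or buffers were also averaged together. Data originate from 3228 arrays in the Consortium for Functional Glycomics database, kept only where the protein sequence was available.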
# [2] = target: Fuc(a1-2)Gal(b1-4)GlcNAc(b1-2)Man(a1-3)[Fuc(a1-2)Gal(b1-4)GlcNAc(b1-2)Man(a1-6)]Man(b1-4)GlcNAc(b1-4)GlcNAc
# Procedure, shortened: as §1
# [3] = target: Fuc(a1-2)[Gal(a1-3)]Gal(b1-3)GlcNAc
# Procedure, shortened: as §1
# [4] = target: Fuc(a1-2)[Gal(a1-3)]Gal(b1-4)GlcNAc
# Procedure, shortened: as §1
# [5] = target: Fuc(a1-2)[GalNAc(a1-3)]Gal
# Procedure, shortened: as §1
# [6] = target: Fuc(a1-2)[GalNAc(a1-3)]Gal(b1-4)GlcNAc(b1-2)Man
# Procedure, shortened: as §1
# [7] = target: Fuc(a1-2)[GalNAc(a1-3)]Gal(b1-4)GlcNAc(b1-2)Man(a1-3)[Fuc(a1-2)[GalNAc(a1-3)]Gal(b1-4)GlcNAc(b1-2)Man(a1-6)]Man(b1-4)GlcNAc(b1-4)GlcNAc
# Procedure, shortened: as §1
# [8] = target: Fuc(a1-2)[GalNAc(a1-3)]Gal(b1-4)GlcNAc(b1-3)GalNAc
# Procedure, shortened: as §1
# [9] = target: Fuc(a1-3)GlcNAc
# Procedure, shortened: as §1
# [10] = target: Fuc(a1-3)[Gal(b1-4)]GlcNAc(b1-2)Man
# Procedure, shortened: as §1
# [11] = target: Fuc(a1-3)[GalNAc(b1-4)]GlcNAc
# Procedure, shortened: as §1
# [12] = target: Gal(a1-3)Gal(b1-3)[Fuc(a1-4)]GlcNAc(b1-2)Man(a1-3)[Gal(a1-3)Gal(b1-3)[Fuc(a1-4)]GlcNAc(b1-2)Man(a1-6)]Man(b1-4)GlcNAc(b1-4)GlcNAc
# Procedure, shortened: as §1
# [13] = target: Gal(a1-3)Gal(b1-4)[Fuc(a1-3)]GlcNAc(b1-2)Man(a1-3)[Gal(a1-3)Gal(b1-4)[Fuc(a1-3)]GlcNAc(b1-2)Man(a1-6)]Man(b1-4)GlcNAc(b1-4)GlcNAc
# Procedure, shortened: as §1
# [14] = target: Gal(a1-4)Gal(b1-3)GlcNAc(b1-2)Man(a1-3)[Gal(a1-4)Gal(b1-3)GlcNAc(b1-2)Man(a1-6)]Man(b1-4)GlcNAc(b1-4)GlcNAc
# Procedure, shortened: as §1
# [15] = target: Gal(a1-4)Gal(b1-4)GlcNAc(b1-3)Gal(b1-4)Glc
# Procedure, shortened: as §1
# [16] = target: Gal(b1-2)Gal
# Procedure, shortened: as §1
# [17] = target: Gal(b1-3)GalNAc(b1-4)Gal(b1-4)Glc
# Procedure, shortened: as §1
# [18] = target: Gal(b1-3)GlcNAc(b1-2)[Gal(b1-3)GlcNAc(b1-6)]Man(a1-6)[Gal(b1-3)GlcNAc(b1-2)Man(a1-3)]Man(b1-4)GlcNAc(b1-4)GlcNAc
# Procedure, shortened: as §1
# [19] = target: Gal(b1-3)GlcNAc6S
# Procedure, shortened: as §1
# [20] = target: Gal(b1-4)GlcNAc(b1-2)Man(a1-3)[GlcNAc(b1-2)Man(a1-6)]Man(b1-4)GlcNAc(b1-4)GlcNAc
# Procedure, shortened: as §1
# [21] = target: Gal(b1-4)GlcNAc(b1-3)Gal(b1-4)GlcNAc(b1-3)Gal(b1-4)GlcNAc(b1-3)Gal(b1-4)GlcNAc(b1-2)[Gal(b1-4)GlcNAc(b1-3)Gal(b1-4)GlcNAc(b1-3)Gal(b1-4)GlcNAc(b1-3)Gal(b1-4)GlcNAc(b1-6)]Man(a1-6)[Gal(b1-4)GlcNAc(b1-3)Gal(b1-4)GlcNAc(b1-3)Gal(b1-4)GlcNAc(b1-3)Gal(b1-4)GlcNAc(b1-2)Man(a1-3)]Man(b1-4)GlcNAc(b1-4)[Fuc(a1-6)]GlcNAc
# Procedure, shortened: as §1
# [22] = target: Gal(b1-4)GlcNAc(b1-3)Gal(b1-4)GlcNAc(b1-3)Gal(b1-4)GlcNAc(b1-3)Gal(b1-4)GlcNAc(b1-3)Gal(b1-4)GlcNAc(b1-2)Man(a1-3)[Gal(b1-4)GlcNAc(b1-3)Gal(b1-4)GlcNAc(b1-3)Gal(b1-4)GlcNAc(b1-3)Gal(b1-4)GlcNAc(b1-3)Gal(b1-4)GlcNAc(b1-2)Man(a1-6)]Man(b1-4)GlcNAc(b1-4)GlcNAc
# Procedure, shortened: as §1
# [23] = target: Gal(b1-4)GlcNAc(b1-3)Gal(b1-4)GlcNAc(b1-3)Gal(b1-4)GlcNAc(b1-3)Gal(b1-4)GlcNAc(b1-3)Gal(b1-4)GlcNAc(b1-2)[Gal(b1-4)GlcNAc(b1-3)Gal(b1-4)GlcNAc(b1-3)Gal(b1-4)GlcNAc(b1-3)Gal(b1-4)GlcNAc(b1-3)Gal(b1-4)GlcNAc(b1-6)]Man(a1-6)[Gal(b1-4)GlcNAc(b1-3)Gal(b1-4)GlcNAc(b1-3)Gal(b1-4)GlcNAc(b1-3)Gal(b1-4)GlcNAc(b1-3)Gal(b1-4)GlcNAc(b1-2)Man(a1-3)]Man(b1-4)GlcNAc(b1-4)[Fuc(a1-6)]GlcNAc
# Procedure, shortened: as §1
# [24] = target: Gal4S(b1-4)GlcNAc
# Procedure, shortened: as §1
# [25] = target: Gal6S(b1-3)GlcNAc6S
# Procedure, shortened: as §1
# [26] = target: GalNAc(b1-4)GlcNAc(b1-3)GalNAc(b1-4)GlcNAc
# Procedure, shortened: as §1
# [27] = target: GlcA(b1-6)Gal
# Procedure, shortened: as §1
# [28] = target: GlcNAc(a1-4)Gal(b1-4)GlcNAc(b1-3)Gal(b1-4)GlcNAc(b1-3)Gal(b1-4)GlcNAc
# Procedure, shortened: as §1
# [29] = target: GlcNAc(a1-4)Gal(b1-4)GlcNAc(b1-3)Gal(b1-4)[Fuc(a1-3)]GlcNAc(b1-3)Gal(b1-4)[Fuc(a1-3)]GlcNAc
# Procedure, shortened: as §1
# [30] = target: GlcNAc(b1-3)Gal(b1-4)GlcNAc(b1-2)Man(a1-3)[GlcNAc(b1-3)Gal(b1-4)GlcNAc(b1-2)Man(a1-6)]Man(b1-4)GlcNAc(b1-4)GlcNAc
# Procedure, shortened: as §1
# [31] = target: GlcNAc(b1-3)Gal(b1-4)GlcNAc(b1-3)Gal(b1-4)GlcNAc(b1-3)Gal(b1-4)GlcNAc(b1-2)Man(a1-3)[GlcNAc(b1-3)Gal(b1-4)GlcNAc(b1-3)Gal(b1-4)GlcNAc(b1-3)Gal(b1-4)GlcNAc(b1-2)Man(a1-6)]Man(b1-4)GlcNAc(b1-4)[Fuc(a1-6)]GlcNAc
# Procedure, shortened: as §1
# [32] = target: GlcNAc(b1-3)Gal(b1-4)GlcNAc(b1-3)Gal(b1-4)GlcNAc(b1-3)Gal(b1-4)GlcNAc(b1-2)[GlcNAc(b1-3)Gal(b1-4)GlcNAc(b1-3)Gal(b1-4)GlcNAc(b1-3)Gal(b1-4)GlcNAc(b1-6)]Man(a1-6)[GlcNAc(b1-3)Gal(b1-4)GlcNAc(b1-3)Gal(b1-4)GlcNAc(b1-3)Gal(b1-4)GlcNAc(b1-2)Man(a1-3)]Man(b1-4)GlcNAc(b1-4)[Fuc(a1-6)]GlcNAc
# Procedure, shortened: as §1
# [33] = target: GlcNAc(b1-3)[GlcNAc(b1-4)][GlcNAc(b1-6)]GlcNAc
# Procedure, shortened: as §1
# [34] = target: Man(a1-3)[Man(a1-6)]Man
# Procedure, shortened: as §1
# [35] = target: Neu5Ac(a2-3)Gal(b1-3)GlcNAc(b1-3)Gal(b1-3)GlcNAc
# Procedure, shortened: as §1
# [36] = target: Neu5Ac(a2-3)Gal(b1-3)[Fuc(a1-4)]GlcNAc
# Procedure, shortened: as §1
# [37] = target: Neu5Ac(a2-3)Gal(b1-3)[Neu5Ac(a2-6)]GalNAc
# Procedure, shortened: as §1
# [38] = target: Neu5Ac(a2-3)Gal(b1-4)GlcNAc
# Procedure, shortened: as §1
# [39] = target: Neu5Ac(a2-3)Gal(b1-4)GlcNAc(b1-2)Man
# Procedure, shortened: as §1
# [40] = target: Neu5Ac(a2-3)Gal(b1-4)GlcNAc(b1-3)Gal(b1-3)GlcNAc
# Procedure, shortened: as §1
# [41] = target: Neu5Ac(a2-3)Gal(b1-4)GlcNAc6S
# Procedure, shortened: as §1
# [42] = target: Neu5Ac(a2-3)Gal(b1-4)[Fuc(a1-3)]GlcNAc(b1-3)GalNAc
# Procedure, shortened: as §1
# [43] = target: Neu5Ac(a2-3)Gal(b1-4)[Fuc(a1-3)]GlcNAc6S
# Procedure, shortened: as §1
# [44] = target: Neu5Ac(a2-6)Gal(b1-4)GlcNAc(b1-2)Man(a1-6)[Gal(b1-4)GlcNAc(b1-2)Man(a1-3)]Man(b1-4)GlcNAc(b1-4)GlcNAc
# Procedure, shortened: as §1
# [45] = target: Neu5Ac(a2-6)Gal(b1-4)GlcNAc(b1-2)Man(a1-6)[GlcNAc(b1-2)Man(a1-3)]Man(b1-4)GlcNAc(b1-4)GlcNAc
# Procedure, shortened: as §1
# [46] = target: Neu5Ac(a2-6)Gal(b1-4)GlcNAc(b1-3)Gal(b1-4)GlcNAc(b1-3)Gal(b1-4)GlcNAc(b1-2)Man(a1-3)[Neu5Ac(a2-6)Gal(b1-4)GlcNAc(b1-3)Gal(b1-4)GlcNAc(b1-3)Gal(b1-4)GlcNAc(b1-2)Man(a1-6)]GalNAc
# Procedure, shortened: as §1
# [47] = target: Neu5Ac(a2-6)GlcNAc(b1-4)GlcNAc
# Procedure, shortened: as §1
# [48] = target: Neu5Ac(a2-8)Neu5Ac(a2-8)Neu5Ac(a2-3)[Gal(b1-3)GalNAc(b1-4)]Gal(b1-4)Glc
# Procedure, shortened: as §1
# [49] = target: Neu5Gc(a2-3)Gal(b1-4)Glc
# Procedure, shortened: as §1
binder,measurement,setting,value
B1,glycan array binding signal (z-score),[1],0.097
same,glycan array binding signal (z-score),[2],3.71
same,glycan array binding signal (z-score),[3],1.13
same,glycan array binding signal (z-score),[4],-0.42
same,glycan array binding signal (z-score),[5],0.428
same,glycan array binding signal (z-score),[6],-0.393
same,glycan array binding signal (z-score),[7],-0.735
same,glycan array binding signal (z-score),[8],2.25
same,glycan array binding signal (z-score),[9],-0.597
same,glycan array binding signal (z-score),[10],-0.564
same,glycan array binding signal (z-score),[11],-0.002
same,glycan array binding signal (z-score),[12],-0.276
same,glycan array binding signal (z-score),[13],0.837
same,glycan array binding signal (z-score),[14],0.508
same,glycan array binding signal (z-score),[15],0.028
same,glycan array binding signal (z-score),[16],-0.082
same,glycan array binding signal (z-score),[17],0.503
same,glycan array binding signal (z-score),[18],-0.69
same,glycan array binding signal (z-score),[19],-0.734
same,glycan array binding signal (z-score),[20],-0.515
same,glycan array binding signal (z-score),[21],4.03
same,glycan array binding signal (z-score),[22],5.93
same,glycan array binding signal (z-score),[23],7.99
same,glycan array binding signal (z-score),[24],3.32
same,glycan array binding signal (z-score),[25],-0.99
same,glycan array binding signal (z-score),[26],2.09
same,glycan array binding signal (z-score),[27],-0.721
same,glycan array binding signal (z-score),[28],3.48
same,glycan array binding signal (z-score),[29],4.35
same,glycan array binding signal (z-score),[30],-0.474
same,glycan array binding signal (z-score),[31],3.92
same,glycan array binding signal (z-score),[32],0.187
same,glycan array binding signal (z-score),[33],0.095
same,glycan array binding signal (z-score),[34],0.76
same,glycan array binding signal (z-score),[35],-0.516
same,glycan array binding signal (z-score),[36],-1.17
same,glycan array binding signal (z-score),[37],0.382
same,glycan array binding signal (z-score),[38],-0.847
same,glycan array binding signal (z-score),[39],3.52
same,glycan array binding signal (z-score),[40],-0.862
same,glycan array binding signal (z-score),[41],3
same,glycan array binding signal (z-score),[42],3.93
same,glycan array binding signal (z-score),[43],-0.009
same,glycan array binding signal (z-score),[44],-0.289
same,glycan array binding signal (z-score),[45],-0.799
same,glycan array binding signal (z-score),[46],1.63
same,glycan array binding signal (z-score),[47],-0.396
same,glycan array binding signal (z-score),[48],-0.211
same,glycan array binding signal (z-score),[49],0.337
